Data on 19 compounds can be found in PubChem BioAssay (Tox21).

The nature of assay [1]: qHTS assay to identify aromatase inhibitors - cell viability counter screen (AID 743084).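 Note: cells stimulated with testosterone during compound exposure; nearly all actives have a fitted effect of over 55% in size.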 Note: potency is the fitted concentration of half-maximal effect. In general terms: In qHTS, concentration-response curves come from the screen itself.
In assay [2] the target is Aryl hydrocarbon receptor (Homo sapiens) (UniProt P35869). Nature of the assay: qHTS assay to identify small molecule that activate the aryl hydrocarbon receptor (AhR) signaling pathway (AID 743085).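 For activation: HG2L7.5c1 human HepG2 liver cells with stably integrated DRE-driven firefly reporter; series mostly up to about 70 µM.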 Note: nearly all actives have a fitted effect of over 15% in size. Note: potency is the fitted concentration of half-maximal effect. In a few lines:
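Reporter assay in engineered HepG2 line HG2L7.5c1, whose plasmid carries twenty dioxin responsive elements upstream of firefly luciferase. Treatment lasted 24 h at 37C; ONE-Glo luminescence gauged induction.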

Assay [3] is described as follows: qHTS assay to identify small molecule that activate the aryl hydrocarbon receptor (AhR) signaling pathway - cell viability counter screen (AID 743086). Note: nearly all actives have a fitted effect of over 45% in size. Note: potency is the fitted concentration of half-maximal effect. In a few lines:
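HepG2-AhR-luc (HG2L7.5c1) cells, 4000/well, treated 24 h at 37 C with compound; viability measured as CellTiter-Fluor fluorescence after 30 min in the same wells as the luciferase read.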

Assay [4] in a line: qHTS assay to identify small molecule phospholipidosis (PLD) inducers (AID 1259344; active = well fitted curve in the direction sought with a large enough effect; an effect the other way counts as inactive or inconclusive). In a few lines:
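Quantitative HTS in HepG2: compound plus LipidTOX Red dye for 24 h, paraformaldehyde fixation with Hoechst 33342, widefield high-content imaging; amiodarone as positive and DMSO as negative control.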

Assay [5] addresses Nuclear receptor subfamily 1 group I member 2 (Rattus norvegicus) (UniProt Q9R1A7). The assay is described as follows: Rat pregnane X receptor (rPXR) activation by small molecules, qHTS assay (AID 1346983). Note: nearly all actives have a fitted effect of over 20% in size. Particulars: rPXR luciferase reporter cells, One-Glo luminescence, 24 h; max activation: stronger effect = higher value. In a few lines: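 Cell-based rPXR activation assay: rPXR cells, 2,000 per well, rested 5hr at 37 C, then exposed to compounds in DMSO for 24 hr at 37 C. Luciferase activity read by One-Glo luminescence after 30 min at room temperature.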

Assay [6] addresses Nuclear receptor subfamily 1 group I member 2 (Homo sapiens) (UniProt O75469). Nature of the assay: CYP3A4 induction through human pregnane X receptor (PXR) by small molecules, qHTS assay (AID 1346984). Note: nearly all actives have a fitted effect of over 40% in size. Note: potency is the fitted concentration of half-maximal effect. In a few lines:
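DPX-2 reporter cells; 24h cpd, 37C; Luciferin-IPA 3uM final x3h; One-Glo 30 min RT; lumi read.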

Assay [7] shares this target. The assay is described as follows: Human pregnane X receptor (PXR) activation by small molecules, qHTS assay (AID 1346985). Note: nearly all actives have a fitted effect of over 40% in size. In a few lines:
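DPX-2 cells (HepG2 co-transfected with a PXR response element and a CYP3A4-promoter luciferase construct) were seeded at 2,000 per well, rested 5 hr at 37C, then exposed to DMSO-dissolved compounds for 24 hr. Activation was read as luciferase luminescence.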

Assay [8] addresses Peroxisome proliferator-activated receptor gamma (Homo sapiens) (UniProt P37231). The assay is described as follows: qHTS assay to identify small molecule agonists of the peroxisome proliferator-activated receptor gamma (PPARg) signaling pathway (AID 743094; active = well fitted activation curve with a large enough effect in the signal ratio in the repeat runs, not every such curve was filed as active; the % refers to the signal ratio). Summed up: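 Stably transfected HEK293H cells (GeneBLAzer PPARg UAS-bla) were incubated with test substances for 17 h at 37C after a 5 h pre-incubation; beta-lactamase activity was then detected by FRET substrate fluorescence.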

Results filed as inconclusive are left out. Values without a mark were called inactive. Activity calls are given as the source filed them. Unless noted, calls come from the whole dose curve; as a rule, active = well fitted curve in the direction sought with a large enough effect in the repeat runs; inconclusive = weak or mixed curves; inactive = no such curve, though single readings can be large; an effect the other way counts as inactive or inconclusive.
% is set by controls: 0 for no effect and ±100 for the full control effect.

Chain of Peroxisome proliferator-activated receptor gamma (Homo sapiens) (P37231 whole entry, looked up): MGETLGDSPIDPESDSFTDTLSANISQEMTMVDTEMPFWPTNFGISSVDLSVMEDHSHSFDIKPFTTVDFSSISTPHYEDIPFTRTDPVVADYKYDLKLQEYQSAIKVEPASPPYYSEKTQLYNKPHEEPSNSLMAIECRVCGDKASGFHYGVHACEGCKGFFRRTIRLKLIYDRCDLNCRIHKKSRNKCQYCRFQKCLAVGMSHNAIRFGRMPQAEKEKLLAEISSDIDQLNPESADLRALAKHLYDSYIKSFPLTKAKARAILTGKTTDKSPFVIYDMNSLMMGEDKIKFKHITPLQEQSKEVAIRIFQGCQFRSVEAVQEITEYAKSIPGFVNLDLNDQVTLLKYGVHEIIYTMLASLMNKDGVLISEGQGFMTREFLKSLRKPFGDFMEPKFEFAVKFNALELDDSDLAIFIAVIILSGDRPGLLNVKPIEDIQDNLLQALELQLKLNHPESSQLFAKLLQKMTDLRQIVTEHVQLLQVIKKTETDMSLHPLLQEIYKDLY
Chain of Aryl hydrocarbon receptor (Homo sapiens) (P35869 whole entry, looked up): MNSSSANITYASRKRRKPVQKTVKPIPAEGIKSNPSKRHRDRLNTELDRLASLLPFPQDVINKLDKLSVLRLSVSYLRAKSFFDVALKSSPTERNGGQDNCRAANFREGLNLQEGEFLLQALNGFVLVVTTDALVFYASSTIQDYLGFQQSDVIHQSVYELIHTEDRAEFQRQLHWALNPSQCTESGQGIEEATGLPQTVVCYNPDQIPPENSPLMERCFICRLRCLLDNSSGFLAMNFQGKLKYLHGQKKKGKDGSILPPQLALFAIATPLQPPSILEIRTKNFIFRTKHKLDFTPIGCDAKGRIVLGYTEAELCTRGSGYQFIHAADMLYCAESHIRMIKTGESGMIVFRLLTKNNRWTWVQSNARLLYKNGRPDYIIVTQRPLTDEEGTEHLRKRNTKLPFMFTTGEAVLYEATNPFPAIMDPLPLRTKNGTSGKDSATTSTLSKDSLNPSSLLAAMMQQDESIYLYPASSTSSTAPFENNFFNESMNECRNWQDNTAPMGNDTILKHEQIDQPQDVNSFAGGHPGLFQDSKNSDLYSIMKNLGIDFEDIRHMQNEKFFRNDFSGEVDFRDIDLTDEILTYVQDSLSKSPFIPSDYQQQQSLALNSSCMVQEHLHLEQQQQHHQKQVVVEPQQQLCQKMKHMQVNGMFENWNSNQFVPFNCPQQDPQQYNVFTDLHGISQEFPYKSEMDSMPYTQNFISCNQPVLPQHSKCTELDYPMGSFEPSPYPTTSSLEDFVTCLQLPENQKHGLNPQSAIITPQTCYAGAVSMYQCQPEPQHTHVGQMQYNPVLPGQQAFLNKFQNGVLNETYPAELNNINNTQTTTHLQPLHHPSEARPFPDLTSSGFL
Chain of Nuclear receptor subfamily 1 group I member 2 (Rattus norvegicus) (Q9R1A7 whole entry, looked up): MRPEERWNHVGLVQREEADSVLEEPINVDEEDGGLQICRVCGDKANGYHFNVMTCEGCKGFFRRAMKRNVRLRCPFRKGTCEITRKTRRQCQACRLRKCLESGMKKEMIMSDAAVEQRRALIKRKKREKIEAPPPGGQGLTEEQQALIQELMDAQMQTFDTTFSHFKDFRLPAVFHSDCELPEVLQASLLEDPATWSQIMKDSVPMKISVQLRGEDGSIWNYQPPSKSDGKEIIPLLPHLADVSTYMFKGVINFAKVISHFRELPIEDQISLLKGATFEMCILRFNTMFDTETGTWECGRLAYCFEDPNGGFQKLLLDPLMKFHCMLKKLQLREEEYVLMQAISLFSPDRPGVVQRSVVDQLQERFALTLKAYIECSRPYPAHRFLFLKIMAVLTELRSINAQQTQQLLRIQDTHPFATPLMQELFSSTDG

Consider `Clc1cc(Cl)c(OCC#CI)cc1Cl`, for which the values for the Potency in assay [1] and in assay [3] were 21.1 µM (active) and 26.6 µM (active), respectively. Also, the Potency result in assay [2], in assay [4], in assay [6] and in assay [7] was “inactive” each time. Moreover, the max activation in assay [5] is -1.32%.
As to `CC(=O)Oc1cc(C)c(OC(C)=O)c2ccccc12`, the Potency entry in assay [1], in assay [3], in assay [4] and in assay [7] was “inactive” throughout. In addition, the results for the Potency in assay [2] and in assay [6] were 29.8 µM (active) and 12.6 µM (active), respectively. Also, the max activation in assay [5] was 0.757%.
With `CCCCCCCCCCCCCCCC(=O)OC[C@@H](O)[C@H]1OC[C@H](O)[C@H]1O`, the Potency result in assay [1], in assay [2], in assay [3], in assay [4], in assay [6] and in assay [7] was “inactive” in each case. Besides, the max activation in assay [5] is 2.9%.
With `CCC(=O)O[C@@H]1CC(=O)O[C@H](C)C/C=C/C=C/[C@H](O)[C@H](C)C[C@H](CC=O)[C@H](O[C@@H]2O[C@H](C)[C@@H](O[C@H]3C[C@@](C)(O)[C@@H](OC(=O)CC)[C@H](C)O3)[C@H](N(C)C)[C@H]2O)[C@H]1OC`, the Potency result in assay [1], in assay [2], in assay [3], in assay [4], in assay [6] and in assay [7] was “inactive” each time. The max activation in assay [5] is -4.74%.
For `Cc1ncc(C[n+]2csc(CCOP(=O)(O)OP(=O)(O)O)c2C)c(N)n1`, the Potency result in assay [1], in assay [2], in assay [3], in assay [8], in assay [4] and in assay [6] was “inactive” in each case. Also, the Potency result in assay [7] was “inactive”. The max activation in assay [5] is -0.276%.
Consider `CNCC(O)c1ccc(OC(=O)C(C)(C)C)c(OC(=O)C(C)(C)C)c1` (configuration not stated), for which the Potency entry in assay [1], in assay [2], in assay [3], in assay [8], in assay [4] and in assay [6] was “inactive” in each case. The Potency entry in assay [7] was “inactive”. In assay [5], the max activation was 0.121%.
Regarding `COc1ccc(C[C@@H](C)NC[C@H](O)c2ccc(O)c(NC=O)c2)cc1`, the Potency result in assay [1], in assay [2], in assay [3], in assay [4], in assay [6] and in assay [7] was “inactive” throughout. Further, the max activation in assay [5] was -1.9%.
Consider `O=C(Nc1ccc(O)cc1)c1ccccc1O`, for which the Potency entry in assay [1], in assay [3], in assay [8], in assay [4] and in assay [7] was “inactive” in each case. For the same compound, the values for the Potency in assay [2] and in assay [6] were 23.7 µM (active) and 11.2 µM (active), respectively. Further, in assay [5], the max activation is 3.27%.
For `CC(C)C[C@H](NC(=O)[C@@H](Cc1c[nH]c2ccccc12)NC(=O)[C@H](Cc1ccc(O)cc1)NC(=O)[C@H](CO)NC(=O)[C@H](Cc1c[nH]c2ccccc12)NC(=O)[C@H](Cc1cnc[nH]1)NC(=O)[C@@H]1CCC(=O)N1)C(=O)N[C@@H](CCCN=C(N)N)C(=O)N1CCC[C@@H]1C(=O)NCC(N)=O`, the Potency entry in assay [1], in assay [2], in assay [3], in assay [8], in assay [4] and in assay [6] was “inactive” each time. Further, in assay [7], the Potency entry was “inactive”. Moreover, in assay [5], the max activation is -2.6%.
Turning to `CS(=O)(=O)c1ccc(C2=C(c3ccccc3)C(=O)OC2)cc1`, the Potency entry in assay [1], in assay [2], in assay [3], in assay [8], in assay [4] and in assay [6] was “inactive” throughout. The Potency result in assay [7] is “inactive”. The max activation in assay [5] was -0.681%.
For `CCN(CC)CCOc1ccccc1OC`, the Potency result in assay [1], in assay [2], in assay [3], in assay [8], in assay [4] and in assay [6] was “inactive” throughout. The Potency entry in assay [7] is “inactive”. Further, the max activation in assay [5] is -0.861%.
`CC(=O)N[C@@H](C=O)[C@@H](O)[C@H](O)[C@H](O)CO`: the Potency result in assay [1], in assay [2], in assay [3], in assay [8], in assay [4] and in assay [6] was “inactive” each time. Further, the Potency entry in assay [7] was “inactive”. Besides, in assay [5], the max activation is -0.914%.
As for `COc1cc(/C=C/C(=O)N2CCN(CC(=O)N3CCCC3)CC2)cc(OC)c1OC`, the Potency result in assay [1], in assay [2], in assay [3], in assay [8], in assay [4] and in assay [6] was “inactive” each time. Further, the Potency result in assay [7] was “inactive”. The max activation in assay [5] is 0.536%.
Regarding `CC(C)NCC(O)COc1ccccc1-n1cccc1` (configuration not stated), the Potency entry in assay [1], in assay [2], in assay [3], in assay [8], in assay [4] and in assay [6] was “inactive” throughout. Further, in assay [7], the Potency result is “inactive”. In assay [5], the max activation was 1.86%.
Consider `CCOC(=O)O[C@]1(C(=O)COC(=O)CC)CC[C@H]2[C@@H]3CCC4=CC(=O)C=C[C@]4(C)[C@H]3[C@@H](O)C[C@@]21C`, for which the Potency entry in assay [1], in assay [2], in assay [3], in assay [8], in assay [4] and in assay [6] was “inactive” throughout. Also, the Potency result in assay [7] was “inactive”. In assay [5], the max activation was 13.1%.
For the compound `CO/N=C(\C(=O)N[C@@H]1C(=O)N2C(C(=O)O)=C(CSc3nnnn3C)CS[C@H]12)c1csc(N)n1`, the Potency result in assay [1], in assay [2], in assay [3], in assay [8], in assay [4] and in assay [6] was “inactive” in each case. In assay [7], the Potency entry was “inactive”. Moreover, in assay [5], the max activation is -3.46%.
As to `C=CCCCCCCCCC(=O)OC`, the Potency result in assay [1], in assay [2], in assay [3], in assay [8], in assay [4] and in assay [6] was “inactive” each time. Besides, the Potency result in assay [7] was “inactive”. For the same compound, the max activation in assay [5] is -1.33%.
On to `CC1C(=O)CC2C3(C)CCC2(C(C)C(=O)O)C(=O)C13` (configuration not stated), for which the Potency entry in assay [1], in assay [2], in assay [3], in assay [8], in assay [4] and in assay [6] was “inactive” throughout. Further, in assay [7], the Potency entry was “inactive”. The max activation in assay [5] was 0.0537%.
Consider `[O]=[Bi][O]C(=O)[O][Bi]=[O]`, for which the Potency result in assay [1], in assay [2], in assay [3], in assay [8], in assay [4] and in assay [6] was “inactive” in each case. Further, the Potency result in assay [7] is “inactive”. In addition, the max activation in assay [5] was -3.15%.
